Laboratory results taken from publication PMC5540273 (PLoS ONE, 2017).

system: T1, p38-alpha; conditions: concentration: 1 μM, replicates: in singlicate; n = 1
T1 construct: gene MAPK14
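Also: KINOMEscan kinase panel screen.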

Compound | %Inh [%]
COC(=O)Nc1nc2ccc(Oc3ccc(NC(=O)Nc4cc(C(F)(F)F)ccc4F)cc3)cc2n1C.Cl [GW692089] | 57
O=C(O)C(F)(F)F.O=C(O)C(F)(F)F.O=c1[nH]ccc2nc(N[C@@H]3CCCNC3)nc(Nc3ccc(S(=O)(=O)N4CCOCC4)cc3)c12 [GSK2177277] | 0
CCn1c(-c2nonc2N)nc2c(C#CC(C)(C)O)ncc(OCCCCN)c21.O=C(O)C(F)(F)F.O=C(O)C(F)(F)F [GSK507274] | 0

system: T2, p38-beta; conditions: concentration: 1 μM, replicates: in singlicate; n = 1
T2 construct: gene MAPK11

Compound | %Inh [%]
CN1CCN(Cc2cccc(-c3ccc4c(Nc5ccc(Oc6ccccc6)cc5)ccnc4c3)c2)CC1 [GW578342] | 0
O=C(Nc1ccccc1F)NC1CCN(c2ccnc(Nc3ccc(F)cc3)n2)CC1 [GSK1379800] | 0
Cl.c1ccc(-c2ccc3c(Nc4ccc5[nH]ncc5c4)ccnc3c2)nc1 [GW440137] | 0
CCn1c(-c2nonc2N)nc2c(C#CC(C)(C)O)nc(OC[C@H](N)c3ccccc3)cc21 [GSK943949] | 0
O=C(Nc1cccc(-c2nn3ccccc3c2-c2ccnc(Nc3cccc(C(F)(F)F)c3)n2)c1)c1c(F)cccc1F [GSK292658] | 32
Cn1cc(-c2ccc3c(c2)CCN3C(=O)Cc2cccc(F)c2)c2c(N)ncnc21 [GSK2603358] | 0
COc1cc(Nc2nccc(N3CCC(NC(=O)c4cc5ccccc5s4)C3)n2)cc(OC)c1OC (stereo not shown) [GSK1379760] | 2
COCCOCCOc1cc2ncc3c4ccc(C#N)cc4[nH]c3c2cc1OC | 0
Cl.Cl.NCC(NC(=O)c1cc(-c2ccccc2)c(-c2ccnc3[nH]ccc23)s1)c1ccccc1 (stereo not shown) [GSK1321561] | 0
COc1cc(Nc2nccc(-c3c(-c4cccc(NC(=O)c5c(F)cccc5F)c4)nn4ncccc34)n2)cc(OC)c1OC [GSK327238] | 100
CN(C)S(=O)(=O)c1cc(-c2ccc3nccc(-c4cccc(S(N)(=O)=O)c4)c3c2)cnc1N [GSK1669921] | 0
Cl.Cl.NCC(NCc1ccc(-c2ccnc3[nH]ccc23)s1)c1ccccc1 (stereo not shown) [GSK1321565] | 0
Cc1ccc(S(=O)(=O)Nc2ccc(Nc3nccc(Nc4cccc5[nH]ncc45)n3)cc2)cc1 [GSK581271] | 0
CC(=O)Nc1nc2cnc(Nc3cc(NC(=O)c4cccc(C5(C#N)CC5)c4Cl)ccc3C)nc2s1 | 19
CNC(=O)c1ccccc1Nc1nc(Nc2ccc(N3CCOCC3)cc2)ncc1Cl.Cl [GSK1576028] | 2
Cc1ccc(C(=O)N2CC[C@@H](O)C2)cc1-n1c(C)cc(OCc2ccc(F)cc2F)c(Br)c1=O | 95.4
COc1ccc(Nc2nccc(N3CCC(NC(=O)Nc4cccc(OC)c4)C3)n2)cc1 (stereo not shown) [GSK1379742] | 0
Cl.Cl.NCC(C(=O)Nc1cc(Br)c(-c2ccnc3[nH]ccc23)s1)c1ccccc1 (stereo not shown) [GSK1269851] | 40
Oc1cc(Nc2ccnc3cc(I)ccc23)ccc1F [GW552771] | 0

Compound | %Inh [%]
COc1ccc(Nc2nccc(NCCNC(=O)c3cc4ccccc4s3)n2)cc1 [GSK1379896] | 0
CCS(=O)(=O)c1ccc(OC)c(Nc2nccc(-c3c(-c4cccc(NC(=O)c5c(F)cccc5F)c4)nn4ncccc34)n2)c1 [GSK326180] | 99.6
COc1cccc(C(=O)Nc2cccc(Oc3ccc4nc(NC(=O)C5CC5)cn4n3)c2)c1 | 16
CN(C)Cc1ccc(-c2ccc3c(Nc4ccc(Oc5ccccn5)cc4)ccnc3c2)o1 [GW567148] | 0
Clc1ccc(-c2nn3ncccc3c2-c2ccnc(Nc3ccc4c(c3)OCCO4)n2)cc1 [GW829116] | 83
Cl.c1ccc(-c2ccc3c(Nc4ccc5[nH]ccc5c4)ccnc3c2)nc1 [GW440138] | 0
Fc1ccc(-c2ncn(C3CCNCC3)c2-c2ccnc(Oc3ccc(-c4ccccc4)cc3)n2)cc1 [SB-245391] | 60
O=C(Nc1cccc(Oc2ccc3nc(NC(=O)C4CC4)cn3n2)c1)c1ccccc1C(F)(F)F | 15
COc1cccc(C2=C(Nc3ccc(Cl)c(C(=O)O)c3)C(=O)NC2=O)c1 [SB-390769] | 0
Cc1ccc(C(=O)Nc2ccc(Nc3ccnc4cc(-c5nccs5)ccc34)cc2O)cc1.Cl [GW494702] | 0
Cc1ccc(C)c(NC(=O)NC2CCN(c3ccnc(Nc4ccc(F)cc4)n3)C2)c1 (stereo not shown) [GSK1379720] | 0
COc1ccc(-c2coc3ccc(-c4nnc(SCc5ccc(OC)c(C(F)(F)F)c5)o4)cc23)cc1 | 6
COc1cc(Nc2ncc3c(C)nc(-c4cc5ccccc5[nH]4)n3n2)cc(OC)c1OC [GW869516] | 2
O=C(NC1CCN(c2ccnc(Nc3ccc(F)cc3)n2)C1)c1cc2ccccc2s1 (stereo not shown) [GSK1379716] | 0
Cn1cc(-c2ccc3c(c2)CCN3C(=O)Cc2cccc(Cl)c2)c2c(N)ncnc21 [GSK2606590] | 0
COC(=O)Nc1nc2ccc(Oc3ccc(NC(=O)Nc4cc(C(F)(F)F)ccc4F)cc3)cc2n1C.Cl [GW692089] | 16
O=C(O)C(F)(F)F.O=C(O)C(F)(F)F.O=c1[nH]ccc2nc(N[C@@H]3CCCNC3)nc(Nc3ccc(S(=O)(=O)N4CCOCC4)cc3)c12 [GSK2177277] | 0
CCn1c(-c2nonc2N)nc2c(C#CC(C)(C)O)ncc(OCCCCN)c21.O=C(O)C(F)(F)F.O=C(O)C(F)(F)F [GSK507274] | 0
